This is a sample that favours compounds with a hit; in the whole collection about 4.1% have one here.
TIM10 inh – inhibits growth of TIM10 yeast strain; S. cerevisiae TIM10 strain growth, BacTiter-Glo luminescence, 24 h; inhibition, % at 10 µM; 330,000 compounds, 1.4% hits; AID 463195;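 active means inhibition of 40% or more at the single tested concentration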;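 further: wild-type TIM10 isogenic control strain grown at permissive 25 °C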
PfHsp90 yeast 2 – growth inhibition of yeast expressing Plasmodium Hsp90. S. cerevisiae expressing PfHsp90, BacTiter-Glo ATP, 48 h; yeast lacking PDR1 and PDR3 efflux regulators. inhibition, % at 9.4 µM. 310,000 compounds, 0.32% hits;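 active means every replicate shows inhibition above about 80%, whatever the replicate mean, limit read from the data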;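 further: 0% = DMSO neutral controls and 100% = 20 µM radicicol positive controls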
tim10-1 inh – inhibits growth of tim10-1 mutant yeast. S. cerevisiae tim10-1 ts strain growth, BacTiter-Glo, 24 h. inhibition, % at 20 µM. 330,000 compounds, 2.2% hits;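 active means inhibition of at least 40%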;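 further: mutant grown at 25 °C; 0% = DMSO wells with yeast and 100% = wells holding no yeast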
NALP1 yeast inh – inhibitors of NALP1 inflammasome in yeast. inhibition, % at 10 µM. 280,000 compounds, 0.61% hits. S. cerevisiae NALP1/ASC/caspase-1 growth, X-gal OD620, 72 h; in the data active means inhibition mostly above about 24%, no sharp cut-off; inactive means mostly below about 32%
NLRP3 yeast inh – blocks the NALP3 inflammasome reconstituted in yeast; Yeast reconstituted NLRP3/ASC/caspase-1, beta-gal luminescence, 24 h; inhibition, % at 10 µM; 330,000 compounds, 0.39% hits; AID 2825;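 active means inhibition of 50% or more; inactive means inhibition below 50%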;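 further: plate controls were induced DMSO wells for no effect and uninduced yeast grown without galactose for full effect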
tim23-1 inh – inhibits growth of tim23-1 mutant yeast; S. cerevisiae tim23-1 growth, BacTiter-Glo luminescence, 24 h; inhibition, % at 20 µM; 330,000 compounds, 1.3% hits;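 active means growth inhibition of the mutant yeast at or above 50%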;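 further: temperature-sensitive mutant grown at 25 °C; plate controls were DMSO-treated mutant yeast for no effect and medium wells lacking yeast for full effect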
TIM10 conf – confirmation of TIM10 yeast growth inhibitors; shares compounds with TIM10 inh; S. cerevisiae tim10 strain growth, BacTiter-Glo luminescence, 24 h; inhibition, % at 10 µM; 4,600 compounds, 63% hits; AID 463215;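 active means inhibition of yeast growth at or above a set limit in either of two replicates at 10 µM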;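 further: this counterscreen used the strain with wild-type TIM10; 0% = yeast with DMSO and 100% = medium wells lacking yeast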
tim23-1 confirm – tim23-1 yeast growth inhibition, confirmed; shares compounds with tim23-1 inh; S. cerevisiae tim23-1 growth, BacTiter-Glo luminescence, 24 h; inhibition, % at 20 µM; 4,400 compounds, 83% hits; AID 463218;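 active means inhibition above about 39% in either of two replicate wells at 20 µM, limit read from the data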;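 further: temperature-sensitive tim23-1 mutant grown at 25 °C; 0% = DMSO wells with yeast and 100% = medium wells without yeast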
Active calls of the source: *; ? = inconclusive; · = not tested or not shown.

SMILES | TIM10 inh | PfHsp90 yeast 2 | tim10-1 inh | NALP1 yeast inh | NLRP3 yeast inh | tim23-1 inh | TIM10 conf | tim23-1 confirm
Cc1nnc(SCC(=O)N2CCCCC2)n1CC1CCCO1 (stereo not given) | -9 | 16 | 3 | 1 | 4 | 69* | · | 14
Oc1ccc(-c2c(C3=CCCCC3)sc3ccccc23)cc1 | · | ? | · | -3 | · | · | · | ·
CC1=NN(C(N)=S)C(=O)C1N=Nc1ccc(C)cc1C (stereo not given) | 9 | · | 4 | -2 | 34 | -8 | · | ·
CC1(C)CC2CC(C)(CN2S(=O)(=O)c2ccc(F)cc2F)C1 (stereo not given) | 30 | · | 40 | · | 12 | 52* | · | 49*
Nc1ccccc1N=c1ssnc1Cl | · | 6 | · | 12 | · | · | · | ·
CSc1ccc(C2=C/C(=C3/SC(=S)NC3=O)c3ccccc3O2)cc1 | · | 8 | · | · | · | · | · | ·
COc1ccc2c(=O)c3c(=O)n(Cc4ccco4)c(-c4ccc(C)cc4)nc3oc2c1 | 19 | 8 | 17 | 6 | 18 | 57* | · | 46*
Cc1nn(-c2ccccc2)c(C)c1NC(=O)COc1ccc([N+](=O)[O-])cc1 | -2 | · | 7 | · | 3 | 8 | · | ·
CC(NC(=O)c1ccc([N+](=O)[O-])o1)C12CC3CC(CC(C3)C1)C2 (stereo not given) | 45* | -22 | -6 | 10 | 25 | 61* | 59* | -5
CCOC(=O)c1ccccc1NC(=O)C1CCCO1 (stereo not given) | -3 | -11 | 0 | 0 | 23 | 1 | · | ·
N#C/C(=C\c1ccccc1Cl)C(=O)Nc1ccccn1 | 43* | 3 | 33 | 15 | -2 | 64* | 23 | 42*
COc1ccc(CN=C2NN=C(c3ccc(Cl)cc3)CS2)cc1 | 46* | 20 | 14 | 7 | -11 | 65* | 31* | 68*
COC(=O)c1ccccc1NC(=S)NC(=O)c1ccc(C)cc1 | 51* | 4 | 26 | -26 | 2 | 60* | 15 | 45*
CC1Cc2nc(SCC(=O)NCC3CCCO3)n(C)c(=O)c2S1 (stereo not given) | -9 | 10 | -21 | 7 | 5 | 2 | · | ·
O=C(/C=C/c1ccccc1O)c1ccc(Cl)cc1 | 42* | 14 | 34 | 2 | 37 | 56* | 39* | 58*
Cc1cc(C)cc(OCCCCn2cncn2)c1 | -9 | 5 | -5 | 17 | 13 | -3 | · | ·
CC(C)(C)c1cc(C(C)(C)C)cc(S(=O)(=O)CCc2ccccn2)c1 | 51* | 30 | 31 | -30 | 3 | 59* | 57* | 54*
CCCCNC(=S)N/N=C/c1ccccc1F | 47* | -8 | 35 | 20 | 24 | 51* | -10 | 40*
O=S(=O)(c1ccc2ccccc2c1)N1CCN(c2ccc(O)cc2)CC1 | 44* | -15 | 31 | · | -11 | 58* | 44* | 48*
CCN(CC)CCNC(=O)c1ccc2c(c1NCCO)C(=O)c1ccccc1C2=O | 43* | · | 29 | 10 | 37 | 70* | 48* | 60*
CCCCCCCCC1=NCCc2c1[nH]c1ccccc21 | 45* | -8 | 38 | -47 | 19 | 57* | 13 | 43*
CC(C)=CCc1c(O)ccc(C(=O)Cc2ccccc2)c1O | 41* | -9 | 19 | 21 | 20 | 67* | 58* | -32
O=C1C=CC2C(c3ccc4c(c3)OCO4)CC1N2Cc1ccccc1 (stereo not given) | 44* | -8 | 23 | 44 | 29 | 58* | 51* | 47*
CC(NC(=O)CSC(=S)N1CCCC1)c1ccc(S(N)(=O)=O)cc1 (stereo not given) | 0 | 7 | 2 | · | 15 | 4 | · | ·
CC1(c2ccccc2)ON(c2ccccc2C(F)(F)F)C1=O (stereo not given) | 54* | · | -33 | · | -4 | 62* | 65* | -13
SMILES | TIM10 inh | PfHsp90 yeast 2 | tim10-1 inh | NALP1 yeast inh | NLRP3 yeast inh | tim23-1 inh | TIM10 conf | tim23-1 confirm
CCOC(=O)c1nnc(-c2ccccc2)nc1Oc1ccccc1Cl | 39 | · | 34 | 32 | 31 | 53* | · | 56*
CCCCCCCCN1[C@@H](CC(=O)O)c2cc(C(F)(F)F)ccc2S1(=O)=O | 20 | -20 | 29 | · | 8 | 18 | · | ·
Cc1cccc(C(=O)Nc2sc3c(c2C(=O)O)CCCC3)c1 | 29 | 5 | 19 | 15 | -23 | 29 | · | ·
COCCNC(=O)Cn1ccc2cc(S(=O)(=O)N3CCCCC3)ccc21 | 1 | 3 | 13 | 8 | 11 | 5 | · | ·
C=CCCO[C@@H]1O[C@@H](C)[C@H](O)C[C@H]1O | 0 | · | -8 | · | 15 | -13 | · | ·
CCOC(=O)c1c(C)[nH]c(C(C)=NNC(=O)Cn2nc(C)cc2C)c1C | -3 | · | -7 | · | 18 | 1 | · | ·
CCOc1ccccc1/C=c1\sc2ncnn2c1=O | 43* | · | 38 | -16 | 24 | 60* | 32* | 74*
CCc1noc(C)c1C(=O)NNC(=O)COc1ccc(C)cc1 | 1 | · | -1 | · | 14 | -3 | · | ·
N#C/C(=C\c1ccccc1)C(=O)N1CCN(c2ccccc2F)CC1 | 47* | 12 | 26 | 27 | 10 | 66* | 44* | 48*
O=C(CSc1nc(C(F)(F)F)cc(=O)[nH]1)NCc1ccc2c(c1)OCO2 | 5 | · | -15 | · | 5 | -2 | · | ·
Cc1cc(NC(=O)c2ccc(Cl)cc2)c(C)cc1O | -15 | -3 | 10 | 9 | -3 | 21 | · | ·
O=C(Nc1ccc2oc(-c3cccc(F)c3)nc2c1)c1ccccc1F | 22 | -15 | -6 | -10 | -1 | 31 | · | ·
CCCCS(=O)(=O)N1CCN(S(=O)(=O)c2cccs2)CC1 | 1 | -9 | -17 | 9 | 26 | 0 | · | ·
O=C(NCC1CC1(Cl)Cl)Nc1ccc(Cl)c(Cl)c1 (stereo not given) | 48* | -5 | 38 | 9 | 34 | 80* | 45* | 71*
Cc1nc2ccccc2nc1Nc1cccc(Cl)c1 | 26 | -59 | 39 | 5 | 18 | 61* | · | 41*
Oc1c(Br)cc(Br)cc1/C=N/NC(=S)N[C@H]1CC2C=CC1C2 (stereo not given in full) | 46* | -32 | 30 | 9 | 13 | 57* | 48* | 68*
O=C1C=CC(=O)N1Cc1ccncc1 | · | 2 | · | · | · | · | · | ·
CN1CCN(C2=Cc3ccccc3Sc3cc(F)c(F)cc32)CC1 | 17 | 33 | 38 | 13 | 16 | -6 | · | ·
Cn1nnnc1SCC(=O)N1CCc2ccccc2C1 | 10 | -22 | 12 | 2 | 20 | -5 | · | ·

Bioassay records from PubChem BioAssay.
